Results reported in PubChem BioAssay (NCATS).
Inconclusive results are not listed. Entries that show only a call come without a potency. Unmarked numbers belong to inactive results. Activity calls are given as the source filed them. Calls follow the shape of the dose curve; as a rule, active = well fitted inhibition curve with a large enough effect; inconclusive = small, poorly fitted or top-dose-only effect; inactive = no such curve, though single readings can be large or run the other way.

What follows are molecules tested against Rap guanine nucleotide exchange factor 4 (Homo sapiens) (UniProt Q8WZA2) (assay: Confirmatory qHTS for antagonist of cAMP-regulated guanine nucleotide exchange factor 4 (EPAC2) (AID 1645885; also: nearly all actives have a fitted effect of over 25% in size; also: potency is read from the fitted curve at half-maximal effect)). Details: EPAC2 Rap1B-BODIPY-GDP exchange fluorescence, biochemical; series mostly up to 12.7 µM.
Sequence of Rap guanine nucleotide exchange factor 4 (Homo sapiens) (Q8WZA2 whole entry, looked up): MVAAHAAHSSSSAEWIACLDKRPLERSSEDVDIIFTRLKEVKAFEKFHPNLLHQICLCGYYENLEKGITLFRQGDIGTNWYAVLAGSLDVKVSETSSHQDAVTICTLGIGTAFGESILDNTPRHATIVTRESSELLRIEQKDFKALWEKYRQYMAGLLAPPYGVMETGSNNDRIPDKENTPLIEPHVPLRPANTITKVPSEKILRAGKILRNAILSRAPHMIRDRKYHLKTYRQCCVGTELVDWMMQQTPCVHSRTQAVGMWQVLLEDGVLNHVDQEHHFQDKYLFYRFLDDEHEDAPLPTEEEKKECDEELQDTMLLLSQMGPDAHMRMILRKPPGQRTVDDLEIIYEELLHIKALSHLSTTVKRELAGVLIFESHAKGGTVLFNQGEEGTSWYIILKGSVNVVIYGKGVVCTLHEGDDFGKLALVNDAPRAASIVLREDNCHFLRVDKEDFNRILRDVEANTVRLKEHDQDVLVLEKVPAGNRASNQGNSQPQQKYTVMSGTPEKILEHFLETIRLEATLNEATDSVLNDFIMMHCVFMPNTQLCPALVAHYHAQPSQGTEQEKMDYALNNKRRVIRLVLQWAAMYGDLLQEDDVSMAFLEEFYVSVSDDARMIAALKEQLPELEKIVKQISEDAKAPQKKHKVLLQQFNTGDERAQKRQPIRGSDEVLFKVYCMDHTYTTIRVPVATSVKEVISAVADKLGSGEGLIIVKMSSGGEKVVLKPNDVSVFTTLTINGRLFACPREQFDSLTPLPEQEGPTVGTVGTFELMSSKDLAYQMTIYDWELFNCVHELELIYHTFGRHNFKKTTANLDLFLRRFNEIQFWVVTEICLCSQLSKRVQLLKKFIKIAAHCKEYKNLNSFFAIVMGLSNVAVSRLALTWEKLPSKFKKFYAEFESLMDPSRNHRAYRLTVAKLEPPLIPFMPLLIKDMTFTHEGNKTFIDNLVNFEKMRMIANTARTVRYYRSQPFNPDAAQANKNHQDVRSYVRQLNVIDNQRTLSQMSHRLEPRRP

Structure (SMILES) | Potency
O=C(N/N=C/c1cc(Cl)cc([N+](=O)[O-])c1O)NC12CC3CC(CC(C3)C1)C2 | inactive
COc1ccc(-c2ncccc2OC(=O)C23CC4CC(CC(C4)C2)C3)cc1OC | inactive
COc1ccc(NC(=O)/C(C#N)=C\c2ccc(OCc3ccc(C(=O)O)cc3)c(OC)c2)cc1 | inactive
COc1ccc(OC)c(/C=C2\SC(=S)N(Cc3cccnc3)C2=O)c1 | inactive
O=C(c1cccs1)N(Cc1cccnc1)c1nc2c(Cl)cccc2s1 | inactive
O=C1CCC2CN3CCc4c([nH]c5ccccc45)C3CC2C1 (centres undefined) | inactive
Cc1ccc2nc(/C(C#N)=C\c3ccc(N4CCOCC4)o3)[nH]c2c1 | inactive
O=C(NCc1ccco1)c1ccc(Cn2c(=S)[nH]c3ccccc3c2=O)cc1 | 0.953 µM (active)
COC(=O)c1ccccc1C(=O)c1cccc2ccccc12 | inactive
COC(=O)c1cc2oc(C)cc2n1Cc1cc(C)ccc1C | inactive
Cc1cccn2c(=O)c(/C=C(\C#N)c3nc4ccccc4n3C)c(Oc3ccc(Br)cc3)nc12 | inactive
COC(=O)C1=CC(C(=O)c2cccs2)=NN(c2ccc(OC)cc2)C1C(=O)OC (centres undefined) | inactive
Nc1ccccc1Oc1ccc2ccccc2c1 | inactive
CCN(C(=O)CN1CCN(c2ccccc2O)CC1)c1c(N)n(Cc2ccccc2)c(=O)[nH]c1=O | inactive
CN1CCc2c(sc(NC(=O)CSc3ccccc3)c2-c2nc3ccccc3s2)C1 | inactive
CCOc1cc(/C=N/NC(=O)c2ccc(-c3csc(Nc4ccc(C)cc4)n3)cc2)ccc1OCC(=O)O | inactive
O=S1(=O)NC(c2ccccc2)CC(CC2CCCCC2)O1 (centres undefined) | inactive
COC(=O)c1ccc2nc(-c3ccccc3)c(Cc3cccc(F)c3)n2c1 | inactive
COc1ccc(N=Cc2c(O)ccc3ccccc23)cc1 | inactive
Cc1cccc(-c2nc3nc(C)cc(NCc4ccccc4Cl)n3n2)c1 | inactive
COc1ccc(/C(O)=C/c2nc3ccccc3n(-c3ccccc3)c2=O)cc1 | 75.7 µM (active)
CN(C)c1ccc(/C=C/C(=O)c2cccc(Br)c2)cc1 | inactive
COc1ccc(OC)c(NC(=S)N2c3ccccc3CC2C)c1 (centres undefined) | inactive
COc1cc2c(c(OC)c1OC)C(c1ccc(C)cc1)CC(=O)O2 (centres undefined) | inactive

The molecules below were run against Rap guanine nucleotide exchange factor 3 (Homo sapiens) (UniProt O95398) (assay: Counterscreen qHTS for antagonist of cAMP-regulated guanine nucleotide exchange factor 3 (EPAC1) (AID 1645888;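 also: fluorescence loss as bound BODIPY-GDP is released from Rap1B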)). Details: Rap1B-BODIPY-GDP nucleotide exchange, fluorescence; series mostly up to 154 µM.
Sequence of Rap guanine nucleotide exchange factor 3 (Homo sapiens) (O95398 whole entry, looked up): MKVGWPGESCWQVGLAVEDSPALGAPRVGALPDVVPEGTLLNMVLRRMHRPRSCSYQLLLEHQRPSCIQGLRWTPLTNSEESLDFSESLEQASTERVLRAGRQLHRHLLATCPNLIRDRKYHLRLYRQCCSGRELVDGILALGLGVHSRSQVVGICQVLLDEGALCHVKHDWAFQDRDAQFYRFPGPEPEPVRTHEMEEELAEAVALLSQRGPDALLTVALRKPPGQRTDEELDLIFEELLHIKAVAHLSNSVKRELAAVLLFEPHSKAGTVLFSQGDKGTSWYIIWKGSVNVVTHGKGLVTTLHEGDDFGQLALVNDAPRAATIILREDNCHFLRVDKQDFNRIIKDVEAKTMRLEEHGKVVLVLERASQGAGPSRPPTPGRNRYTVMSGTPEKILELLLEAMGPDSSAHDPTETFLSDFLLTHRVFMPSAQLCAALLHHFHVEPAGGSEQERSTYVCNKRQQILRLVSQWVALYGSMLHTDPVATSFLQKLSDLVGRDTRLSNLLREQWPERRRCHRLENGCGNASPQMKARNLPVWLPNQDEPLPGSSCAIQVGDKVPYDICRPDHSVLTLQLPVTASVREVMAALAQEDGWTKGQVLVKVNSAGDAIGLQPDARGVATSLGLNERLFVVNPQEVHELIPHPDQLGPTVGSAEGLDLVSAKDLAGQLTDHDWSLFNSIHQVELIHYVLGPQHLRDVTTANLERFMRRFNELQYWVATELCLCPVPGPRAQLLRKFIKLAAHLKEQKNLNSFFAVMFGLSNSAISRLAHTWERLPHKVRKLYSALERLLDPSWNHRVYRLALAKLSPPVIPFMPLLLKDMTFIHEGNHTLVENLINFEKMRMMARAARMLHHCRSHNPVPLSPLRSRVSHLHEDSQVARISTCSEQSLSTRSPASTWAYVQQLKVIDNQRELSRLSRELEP
Outline: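 Measured: fluorescence of BODIPY-GDP bound to Rap1B, which falls as exchange proceeds. Conditions include 50 uM competing GDP, 5 and 30 min reads, and a later cAMP challenge for antagonist detection.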

Structure (SMILES) | activity change, negative = inhibition | Potency
CN(C)c1ccc(/C=C(\C#N)C(=O)c2ccccc2)cc1 | 15.5% [at 30.8 µM] | –
NC(=O)c1c(NC(=O)c2ccccc2)sc2c1CCN(Cc1ccccc1)C2 | – | inactive
COc1cccc(-n2c(SCC(=O)Nc3ccc(F)cc3F)nc3c([nH]c4ccccc43)c2=O)c1 | – | inactive
CCOc1ccc(NC(=O)/C(C#N)=C/c2ccc(N3CCCC3)c(C)c2)cc1 | 15.4% [at 30.8 µM] | –
Cc1ccc(S(=O)(=O)C2(C(=O)Nc3ccc(Br)cc3)CC2)cc1 | -6.73% [at 30.8 µM] | –
CCOC(=O)C1=C(C)N=c2s/c(=C\c3cccn3C)c(=O)n2C1c1cccc(OC)c1OC (centres undefined) | -4.43% [at 30.8 µM] | –
COc1ccc(NC(=O)c2c(-c3ccccc3)c(-c3ccccc3)nn(C)c2=O)c(OC)c1 | – | inactive
CCOC(=O)N1CCc2c(sc3c2c(=O)n(-c2ccc(F)cc2)c(=O)n3CC(=O)c2ccc(Cl)cc2)C1 | – | inactive
CN(C)c1ccc(C2C=C(c3ccc(Cl)cc3OC(F)F)Nc3ncnn32)cc1 (centres undefined) | -14.7% [at 30.8 µM] | –
CCc1ccc(NC(=O)/C(C#N)=C/c2cc3ccc(C)cc3nc2N2CCOCC2)cc1 | -18.1% [at 30.8 µM] | –
CN(C)c1ccc(/C=C2\SC(=S)N(Nc3ncc(C(F)(F)F)cc3Cl)C2=O)cc1 | – | inactive
CN(C)c1ccc(C(=O)/C=C/c2ccc(Br)cc2)cc1 | – | inactive
COc1ccccc1C(=O)NNC(=O)CCCN1C(=O)/C(=C/c2cccs2)SC1=S | 10.7% [at 30.8 µM] | –
O=S(=O)(NCC(c1ccco1)N1CCc2ccccc21)c1ccccc1 (centres undefined) | -0.643% [at 30.8 µM] | –
COC(=O)c1c(C)c2c(C)cc3ccccn3c-2c1C(=O)OC | 9.53% [at 30.8 µM] | –
CCOc1ccccc1Oc1nc(C)nc2c1oc1ccccc12 | – | inactive
O=C(N/N=C/c1cc(Cl)cc([N+](=O)[O-])c1O)NC12CC3CC(CC(C3)C1)C2 | – | inactive
COc1ccc(-c2ncccc2OC(=O)C23CC4CC(CC(C4)C2)C3)cc1OC | -6.96% [at 30.8 µM] | –
COc1ccc(NC(=O)/C(C#N)=C\c2ccc(OCc3ccc(C(=O)O)cc3)c(OC)c2)cc1 | – | inactive
COc1ccc(OC)c(/C=C2\SC(=S)N(Cc3cccnc3)C2=O)c1 | -3.11% [at 30.8 µM] | –

Structure (SMILES) | activity change, negative = inhibition | Potency
O=C(c1cccs1)N(Cc1cccnc1)c1nc2c(Cl)cccc2s1 | – | inactive
O=C1CCC2CN3CCc4c([nH]c5ccccc45)C3CC2C1 (centres undefined) | 2.15% [at 30.8 µM] | –
Cc1ccc2nc(/C(C#N)=C\c3ccc(N4CCOCC4)o3)[nH]c2c1 | 15.8% [at 30.8 µM] | –
O=C(NCc1ccco1)c1ccc(Cn2c(=S)[nH]c3ccccc3c2=O)cc1 | – | inactive
COC(=O)c1ccccc1C(=O)c1cccc2ccccc12 | – | inactive
COC(=O)c1cc2oc(C)cc2n1Cc1cc(C)ccc1C | – | inactive
Cc1cccn2c(=O)c(/C=C(\C#N)c3nc4ccccc4n3C)c(Oc3ccc(Br)cc3)nc12 | – | inactive
COC(=O)C1=CC(C(=O)c2cccs2)=NN(c2ccc(OC)cc2)C1C(=O)OC (centres undefined) | -26% [at 30.8 µM] | –
Nc1ccccc1Oc1ccc2ccccc2c1 | – | inactive
CCN(C(=O)CN1CCN(c2ccccc2O)CC1)c1c(N)n(Cc2ccccc2)c(=O)[nH]c1=O | – | inactive
CN1CCc2c(sc(NC(=O)CSc3ccccc3)c2-c2nc3ccccc3s2)C1 | – | inactive
CCOc1cc(/C=N/NC(=O)c2ccc(-c3csc(Nc4ccc(C)cc4)n3)cc2)ccc1OCC(=O)O | – | inactive
O=S1(=O)NC(c2ccccc2)CC(CC2CCCCC2)O1 (centres undefined) | -0.437% [at 30.8 µM] | –
COC(=O)c1ccc2nc(-c3ccccc3)c(Cc3cccc(F)c3)n2c1 | 10% [at 30.8 µM] | –
COc1ccc(N=Cc2c(O)ccc3ccccc23)cc1 | 17.7% [at 30.8 µM] | –
Cc1cccc(-c2nc3nc(C)cc(NCc4ccccc4Cl)n3n2)c1 | – | inactive
COc1ccc(/C(O)=C/c2nc3ccccc3n(-c3ccccc3)c2=O)cc1 | – | inactive
CN(C)c1ccc(/C=C/C(=O)c2cccc(Br)c2)cc1 | 21.2% [at 30.8 µM] | –
COc1ccc(OC)c(NC(=S)N2c3ccccc3CC2C)c1 (centres undefined) | -17.1% [at 30.8 µM] | –
COc1cc2c(c(OC)c1OC)C(c1ccc(C)cc1)CC(=O)O2 (centres undefined) | 6.91% [at 30.8 µM] | –
